From PubChem BioAssay (Tox21)
Results filed as inconclusive are left out. Active and inactive are the calls of the source. Calls come from the whole dose curve; as a rule, active = well fitted curve in the direction sought with a large enough effect in the repeat runs; inconclusive = weak or mixed curves; inactive = no such curve, though single readings can be large; an effect the other way counts as inactive or inconclusive.

Columns and labels:
[1] = A CellTox Green Cytotoxicity Assay to monitor cytotoxicity in HEK293 cells - 40 hour (AID 1224871); settings: CellTox Green fluorescence; series mostly up to 76.8 µM; note: nearly all actives have a fitted effect of over 45% in size
Outline: (§1)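 Dead-cell fluorescence measured kinetically: asymmetric cyanine dye, HEK293, 600 cells/well, 5 h settle, 23 nL cpd/DMSO, 37 C, reads 0–40 h every 8 h.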

[2] = qHTS RealTime-Glo MT Cell Viability Assay in HEK293 cells - 16 hour (AID 1224872); settings: RealTime-Glo luminescence; series mostly up to 76.8 µM; note: nearly all actives have a fitted effect of over 50% in size; note: potency is the fitted concentration of half-maximal effect
Outline: (§2)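 Quantitative high-throughput screen of the Tox21 10K library in HEK293: cells and RealTime-Glo reagents plated together, compound added at 5 h, luminescence monitored through 40 h at 37 C.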

[3] = qHTS RealTime-Glo MT Cell Viability Assay in HepG2 cells - 8 hour (AID 1224873); settings: RealTime-Glo luminescence; series mostly up to 76.8 µM; note: nearly all actives have a fitted effect of over 55% in size
Outline: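 Real-time viability: cells seeded at 600 per well together with NanoLuc and cell-permeant prosubstrate, compounds added after 5 h incubation. Luminescence tracked at 0, 8, 16, 24, 32 and 40 h of exposure.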

[4] = qHTS RealTime-Glo MT Cell Viability Assay in HEK293 cells - 40 hour (AID 1224874); settings: RealTime-Glo luminescence; max response: hits give low values; note: nearly all actives have a fitted effect of over 50% in size; note: potency is the fitted concentration of half-maximal effect
Outline: (§3)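 600 HEK293 cells per well, dispensed already mixed with RealTime-Glo MT reagents. Compound dosing came 5 h later. The same wells were read for luminescence at 0, 8, 16, 24, 32 and 40 h of exposure at 37 C.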

[5] = A CellTox Green Cytotoxicity Assay to monitor cytotoxicity in HEK293 cells - 24 hour (AID 1224875); settings: CellTox Green fluorescence, hits give high values; series mostly up to 76.8 µM; note: nearly all actives have a fitted effect of over 45% in size
Outline: as §1

[6] = A CellTox Green Cytotoxicity Assay to monitor cytotoxicity in HepG2 cells - 16 hour (AID 1224876); settings: CellTox Green fluorescence; series mostly up to 76.8 µM; note: nearly all actives have a fitted effect of over 45% in size
Outline: (§4)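 First, HepG2 cells (600/well) mixed with reagent were plated; second, after 5 h at 37 C they received compounds via pintool; third, fluorescence was measured at 0 h through 40 h at 8 h intervals.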

[7] = A CellTox Green Cytotoxicity Assay to monitor cytotoxicity in HepG2 cells - 24 hour (AID 1224878); settings: CellTox Green fluorescence; series mostly up to 76.8 µM; note: nearly all actives have a fitted effect of over 45% in size
Outline: as §4

[8] = A CellTox Green Cytotoxicity Assay to monitor cytotoxicity in HepG2 cells - 40 hour (AID 1224879); settings: CellTox Green fluorescence; series mostly up to 76.8 µM; note: nearly all actives have a fitted effect of over 40% in size
Outline: as §4

[9] = qHTS RealTime-Glo MT Cell Viability Assay in HEK293 cells - 0 hour (AID 1224880); settings: RealTime-Glo luminescence; series mostly up to 76.8 µM
Outline: as §3

[10] = A CellTox Green Cytotoxicity Assay to monitor cytotoxicity in HEK293 cells - 32 hour (AID 1224881); settings: CellTox Green fluorescence; series mostly up to 76.8 µM; note: nearly all actives have a fitted effect of over 40% in size
Outline: as §1

[11] = A CellTox Green Cytotoxicity Assay to monitor cytotoxicity in HepG2 cells - 0 hour (AID 1224882); settings: CellTox Green fluorescence; series mostly up to 76.8 µM; note: nearly all actives have a fitted effect of over 35% in size
Outline: as §4

[12] = A CellTox Green Cytotoxicity Assay to monitor cytotoxicity in HepG2 cells - 32 hour (AID 1224883); settings: CellTox Green fluorescence; series mostly up to 76.8 µM; note: nearly all actives have a fitted effect of over 50% in size
Outline: as §4

[13] = qHTS RealTime-Glo MT Cell Viability Assay in HepG2 cells - 16 hour (AID 1224885); settings: RealTime-Glo luminescence; series mostly up to 76.8 µM; note: nearly all actives have a fitted effect of over 50% in size
Outline: (§5)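 Compound treatment began 5 h after plating HepG2 cells (600/well) with NanoLuc luciferase and prosubstrate. Plates stayed at 37 C for 40 h; luminescence was captured at six time points, 0 h through 40 h.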

[14] = qHTS RealTime-Glo MT Cell Viability Assay in HEK293 cells - 24 hour (AID 1224886); settings: RealTime-Glo luminescence; series mostly up to 76.8 µM
Outline: as §2

[15] = qHTS RealTime-Glo MT Cell Viability Assay in HEK293 cells - 8 hour (AID 1224887); settings: RealTime-Glo luminescence; series mostly up to 76.8 µM; note: nearly all actives have a fitted effect of over 50% in size; note: potency is the fitted concentration of half-maximal effect
Outline: as §3

[16] = A CellTox Green Cytotoxicity Assay to monitor cytotoxicity in HEK293 cells - 16 hour (AID 1224888); settings: CellTox Green fluorescence, hits give high values; series mostly up to 76.8 µM; note: nearly all actives have a fitted effect of over 35% in size
Outline: as §1

[17] = qHTS RealTime-Glo MT Cell Viability Assay in HepG2 cells - 0 hour (AID 1224889); settings: RealTime-Glo luminescence; series mostly up to 76.8 µM; note: nearly all actives have a fitted effect of over 50% in size
Outline: as §5

[18] = A CellTox Green Cytotoxicity Assay to monitor cytotoxicity in HepG2 cells - 8 hour (AID 1224890); settings: CellTox Green fluorescence; series mostly up to 76.8 µM; note: nearly all actives have a fitted effect of over 45% in size
Outline: as §4

[19] = A CellTox Green Cytotoxicity Assay to monitor cytotoxicity in HEK293 cells - 8 hour (AID 1224884); settings: CellTox Green fluorescence; series mostly up to 76.8 µM; note: nearly all actives have a fitted effect of over 35% in size
Outline: as §1

[20] = qHTS RealTime-Glo MT Cell Viability Assay in HepG2 cells - 32 hour (AID 1224877); settings: RealTime-Glo luminescence; series mostly up to 76.8 µM; note: nearly all actives have a fitted effect of over 55% in size
Outline: as §5
% is set by controls: 0 for no effect and ±100 for the full control effect.

COCCOCCOCCOCCO
inactive: Potency [1] | Potency [2] | outcome [3] | max response [4] 4.56% | outcome [5] | outcome [6] | outcome [7] | Potency [8] | Potency [9] | Potency [10] | outcome [11] | Potency [12] | outcome [13] | Potency [14] | Potency [15] | outcome [16] | Potency [17] | outcome [18]

O=S(=O)(O)c1ccc2cc(O)c(S(=O)(=O)O)cc2c1
inactive: Potency [1] | Potency [2] | outcome [3] | max response [4] -1.21% | outcome [5] | outcome [6] | outcome [7] | Potency [8] | Potency [9] | Potency [10] | outcome [11] | Potency [12] | outcome [13] | Potency [14] | Potency [15] | outcome [16] | Potency [17] | outcome [18]

CC(C)OC(=O)CCCCC(=O)OC(C)C
inactive: Potency [1] | Potency [2] | outcome [3] | max response [4] 13.3% | outcome [5] | outcome [6] | outcome [7] | Potency [8] | Potency [9] | Potency [10] | outcome [11] | Potency [12] | Potency [19] | outcome [13] | Potency [14] | Potency [15] | outcome [16] | Potency [17] | outcome [18]

CC(C)CCCCOC(=O)c1ccccc1C(=O)OCCCCC(C)C
inactive: Potency [1] | Potency [2] | outcome [3] | max response [4] -1.41% | outcome [5] | outcome [6] | outcome [7] | Potency [8] | Potency [9] | Potency [10] | outcome [11] | Potency [12] | outcome [13] | Potency [14] | Potency [15] | outcome [16] | Potency [17] | outcome [18]

CC(C)(C)c1cc(CCC(=O)NN)cc(C(C)(C)C)c1O
inactive: Potency [1] | Potency [2] | outcome [3] | max response [4] -14% | outcome [5] | outcome [6] | outcome [20] | Potency [9] | Potency [10] | Potency [19] | outcome [13] | Potency [14] | Potency [15] | Potency [17] | outcome [18]

O=C(OCC(O)CO)c1ccccc1Nc1ccnc2c(C(F)(F)F)cccc12 (stereo unspecified)
inactive: Potency [1] | outcome [3] | outcome [5] | outcome [6] | outcome [7] | Potency [8] | Potency [9] | Potency [10] | outcome [11] | Potency [12] | Potency [19] | outcome [13] | Potency [17] | outcome [18]
active: Potency [2] 5.35 µM | Potency [4] 3.79 µM | Potency [15] 3.79 µM

N[C@@H](CCC(=O)Nc1ccc([N+](=O)[O-])cc1)C(=O)O
inactive: Potency [1] | Potency [2] | outcome [3] | max response [4] -16.1% | outcome [5] | outcome [6] | outcome [7] | Potency [8] | Potency [9] | Potency [10] | outcome [11] | Potency [12] | Potency [19] | Potency [14] | Potency [15] | outcome [16] | Potency [17] | outcome [18]

O=C(NCC(O)CO)c1c(I)c(C(=O)NCC(O)CO)c(I)c(N(CCO)C(=O)CO)c1I (stereo unspecified)
inactive: Potency [1] | Potency [2] | outcome [3] | max response [4] 8.98% | outcome [5] | outcome [6] | outcome [7] | Potency [8] | Potency [9] | Potency [10] | outcome [11] | Potency [12] | Potency [19] | outcome [13] | Potency [14] | Potency [15] | outcome [16] | Potency [17] | outcome [18]

O=C(CS(=O)Cc1ccco1)NC/C=C\COc1cc(CN2CCCCC2)ccn1 (stereo unspecified)
inactive: Potency [1] | Potency [2] | outcome [3] | max response [4] -0.682% | outcome [5] | outcome [6] | outcome [7] | Potency [8] | Potency [9] | Potency [10] | outcome [11] | Potency [12] | outcome [13] | Potency [14] | Potency [15] | outcome [16] | Potency [17] | outcome [18]

CC[C@H](C)C(=O)O[C@H]1C[C@H](O)C=C2C=C[C@H](C)[C@H](CC[C@@H](O)C[C@@H](O)CC(=O)O)[C@H]21
inactive: Potency [1] | Potency [2] | outcome [3] | max response [4] 13.5% | outcome [5] | outcome [6] | outcome [7] | Potency [8] | Potency [9] | Potency [10] | outcome [11] | Potency [12] | Potency [19] | outcome [13] | Potency [15] | outcome [16] | Potency [17] | outcome [18]

CC(C)=CCOC(=O)c1ccccc1
inactive: Potency [2] | outcome [3] | max response [4] -0.369% | outcome [5] | outcome [20] | Potency [9] | Potency [10] | Potency [19] | outcome [13] | Potency [14] | Potency [15] | Potency [17] | outcome [18]
